Bioassay records as filed in PubChem.
Artemis inh: Artemis (human) endonuclease inhibition; Q96SD1; recombinant Artemis, quenched FAM hairpin cleavage fluorescence; inhibition, % at 10 µM; 0.78% of 30,000 active;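 active = at 10 µM dose, at least 30% inhibition, measured as corrected fluorescence normalized to stimulator and neutral control wells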
Target sequence (Q96SD1 whole entry, looked up): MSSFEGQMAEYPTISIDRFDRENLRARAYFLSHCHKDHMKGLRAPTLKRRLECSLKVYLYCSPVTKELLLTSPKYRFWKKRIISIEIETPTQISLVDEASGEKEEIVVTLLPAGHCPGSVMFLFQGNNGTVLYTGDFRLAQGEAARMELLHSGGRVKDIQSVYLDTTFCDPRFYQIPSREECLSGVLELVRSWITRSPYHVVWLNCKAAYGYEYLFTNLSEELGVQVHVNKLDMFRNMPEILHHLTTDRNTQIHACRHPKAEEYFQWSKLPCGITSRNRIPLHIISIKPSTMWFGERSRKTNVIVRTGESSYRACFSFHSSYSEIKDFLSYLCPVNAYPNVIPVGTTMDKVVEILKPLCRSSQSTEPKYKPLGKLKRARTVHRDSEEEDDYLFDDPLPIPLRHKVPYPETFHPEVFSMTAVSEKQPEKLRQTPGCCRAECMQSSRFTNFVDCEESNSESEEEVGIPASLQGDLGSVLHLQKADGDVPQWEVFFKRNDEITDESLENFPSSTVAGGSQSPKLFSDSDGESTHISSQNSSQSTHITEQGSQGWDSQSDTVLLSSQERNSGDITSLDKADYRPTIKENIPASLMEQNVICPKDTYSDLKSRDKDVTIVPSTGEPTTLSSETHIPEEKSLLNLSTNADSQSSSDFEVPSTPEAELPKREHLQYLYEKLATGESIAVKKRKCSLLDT
* = called active by the depositor. The full list was thinned out, with hits kept by preference.

SMILES | Artemis inh
Brc1ccc2nc3c(n2c1)CCCC3 | 1.7
CC12CCC(C(=O)N(c3ccccn3)c3ccccn3)(OC1=O)C2(C)C (centres undefined) | -10.5
COc1cccc(C(=O)CSc2nnc(CNS(C)(=O)=O)n2-c2ccc(C)cc2)c1 | -7.6
S=c1[nH]nc(-c2ccccc2)o1 | 2.1
CCCC(=O)N1CCN(c2nc(CC(C)C)c3c(c2C#N)CCC3)CC1 | 13.2
O=C(NCC(c1cccnc1)N1CCN(c2ccc(F)cc2)CC1)c1ccc(F)cc1 (centres undefined) | 4.7
COc1ccc(NC(=O)/C(Cl)=C(/Cl)S(=O)(=O)Cc2ccc(C)cc2)cn1 | 8.7
Cc1ccc(/C=N\Nc2nc3ccc(Cl)cc3[nH]2)o1 | -4.4
Cc1ccc(C(=O)Nc2cccc(C(=O)O)c2)cc1S(=O)(=O)N1CCCCC1 | -12.6
O=C1CC(c2ccccc2)n2nc(NC(=O)C3CCCO3)nc2N1 (centres undefined) | -7.9
Brc1ccc(-c2cn3nc4c(nc3n2)CCCC4)cc1 | 30.7*
CC(C)Cn1cnc2c(c(-c3ccccc3)c(-c3ccccc3)n2Cc2ccco2)c1=N | 22.9
C1CCN(c2c3c(nc4nnnn24)CCCC3)CC1 | -1.4
COC(=O)C1=C(C)NC(=O)C1(NC(=O)CN1CCCC1=O)C(F)(F)F (centres undefined) | -5.0
CC(=O)Nc1ccc(NC(=O)c2ccccc2CC[N+](=O)[O-])cc1 | 2.5
CC(=O)N(Cc1ccc(F)cc1)C1=C(NCc2ccccc2)C(=O)c2ccccc2C1=O | 39.3*
CN(Cc1ccccc1)C(=O)[C@H]1CCC(=O)N1Cc1ccco1 | -0.3
O=C(N/N=C/c1ccc([N+](=O)[O-])o1)c1cc(-c2cccc(Br)c2)nc2ccccc12 | 38.8*
CCCc1cc2c(cc1NC(=O)c1ccccc1C)OCO2 | 1.5
Cc1ccc(C(=O)c2cn[nH]c2-c2ccccc2O)cc1 | -0.7
COc1cccc(Nc2nc(NCCO)c3ccccc3n2)c1 | -7.2
CC1CCc2c(sc(NS(=O)(=O)c3ccccc3)c2C(=O)OC(C)C)C1 (centres undefined) | 16.5
O=C(NCCO)c1ccc2nc(-c3ccco3)c(-c3ccco3)nc2c1 | 37.8*
N=c1c2c(-c3ccccc3)c(-c3ccccc3)n(Cc3ccco3)c2ncn1Cc1ccccc1 | 8.8
CC(=O)N(/N=C1\Sc2ccccc2C1=O)c1ccccc1 | 31.3*
SMILES | Artemis inh
Cn1nc(C(=O)Nc2cccc(C(F)(F)F)c2)ccc1=O | 3.5
CC(C)C(NC(=O)C1CCCCC1)C(=O)NC1=NCCS1 (centres undefined) | 2.4
O=C1c2ccccc2C(=O)N1OCc1cccc(Cl)c1 | 54.7*
Clc1ccc(Cn2cc(/C=N/n3cnnc3)c3ccccc32)cc1 | 3.5
c1ccc(-c2nc(NCc3ccco3)c3ccccc3n2)nc1 | 64.4*
CCOC(=O)N1CCN(C(=O)c2ccc3c(c2)NC(=O)C(N2CCOCC2)S3)CC1 (centres undefined) | -5.9
Cc1ccc(Nc2cc(C)nn2-c2nc(C)cc(=O)[nH]2)cc1 | 34.5*
Cc1[nH]n(-c2ccccc2)c(=O)c1C=Nc1cnc2ccccc2c1 | -0.3
S=c1[nH]nc(Cc2cccc3ccccc23)n1-c1ccccc1 | -0.6
CCOc1ccc(/C=N/NC(=O)COc2ccccc2-c2ccccc2)cc1 | 17.5
CCOC(=O)c1ccc(NC(=O)CCOc2ccccc2)cc1 | 2.3
O=S(=O)(c1ccc2nc(-c3ccco3)c(-c3ccco3)nc2c1)N1CCOCC1 | 27.6
Cc1nc2cc(-c3ccsc3-n3c(C)ccc3C)[nH]n2c(=O)c1Cl | 30.1*
Cc1cc(C)n(-c2nc(NCCCO)c3c4c(sc3n2)CCCC4)n1 | 32.8*
CC(/C=C/c1ccc(O)cc1)=N/O | 7.5
O=C(N/N=C/c1cccs1)c1cc(-c2ccc3ccccc3c2)n[nH]1 | 34.3*
Cn1c(NCc2ccccc2)cc(=O)n(C)c1=O | -8.2
Cc1cc(/C=N/n2cnnc2)c(C)n1-c1ccccc1 | -4.4
O=C(NC1CCCCCCC1)c1ccccc1O | -0.1
COc1ccc(C(=O)c2c(C(F)(F)F)oc3c2C(=O)c2ccccc2C3=O)cc1OC | 35.7*
O=C1CN(C(=O)COC(=O)c2ccccc2NCc2ccco2)c2ccccc2N1 | 8.5
CCCc1nc(NCC2CCCO2)c2nnn(Cc3ccccc3)c2n1 (centres undefined) | -1.5
Cc1cc(S(=O)(=O)Nc2nc(CN3CCOCC3)nc3sc4c(c23)CCCC4)ccc1F | -6.4
O=C(NCc1ccco1)c1ccc2snnc2c1 | -0.3
O=C(Nc1cccc([N+](=O)[O-])c1)C12CC3CC(C1)CC(n1cnc([N+](=O)[O-])n1)(C3)C2 | -2.7
SMILES | Artemis inh
CCn1c(O)c(C=Nc2ccccc2)n(-c2ccccc2)c1=S | 2.0
Cc1cc(-c2nnc3sc(-c4ccc(Cl)cc4Cl)nn23)n[nH]1 | 6.2
COC(=O)c1ccc(C2/C(=C(/O)c3ccc(OC)cc3)C(=O)C(=O)N2c2cc(C)on2)cc1 (centres undefined) | 18.8
COc1cccc(-n2c(SCC(=O)N3c4ccccc4CC3C)nnc2-c2ccco2)c1 (centres undefined) | 17.2
COc1ccc(-c2ccc(C#N)c(SCC(=O)Nc3sc4c(c3C#N)CCC4)n2)cc1 | 15.4
CC(=O)N/C(=C/c1ccc2c(c1)OCO2)C(=O)NCCCO | -12.7
CC(C)OC(=O)CSc1nnc(-c2cnccn2)n1-c1ccccc1 | 0.2
Clc1ccc(-c2cn3nc4c(nc3n2)CCCC4)cc1 | 37.1*
O=C(NNC(=O)c1cc(O)c(O)c(O)c1)NC1CCCCC1 | 31.5*
CCc1cc(=O)oc2cc(OCC(N)=O)c(Cl)cc12 | -5.2
COC(=O)COc1ccc(C2NC(=O)NC(c3ccccc3)=C2C(C)=O)cc1OC (centres undefined) | 3.7
O=[N+]([O-])c1cccc(-c2ccc(/C=N/NC(=S)Nc3ccccc3)o2)c1 | 16.2
Cc1cccc(C)c1NC(=O)C(c1ccc(Cl)cc1Cl)N1CCCCC1 (centres undefined) | 9.8
Cc1ccc(-c2cc(C(=O)NCc3ccco3)c3ccccc3n2)s1 | 3.2
NC(=O)c1cc2cc(Br)ccc2oc1=NCc1ccccc1 | 0.9
O=C(c1ccccc1)c1nn(-c2ccccc2)c(=O)cc1C(F)(F)F | -3.9
CCN(CC)c1ccc(-c2nn3c(-c4n[nH]c5c4CCC5)nnc3s2)cc1 | 57.8*
COC(=O)N/N=C(\C)c1ccccc1Br | 6.9
CC(C)Cn1c(N)c(C(=O)COC(=O)CC23CC4CC(CC(C4)C2)C3)c(=O)n(C)c1=O | 8.2
O=C(c1cc2sccc2n1Cc1ccccc1)N1CCN(c2nc3ccccc3s2)CC1 | 4.0
COC(=O)c1ccc(NC(=O)c2cn(-c3ccccc3)nc2-c2ccncc2)cc1 | 7.2
O=C(Cc1ccccc1)N[C@H](c1ccccc1)P(=O)(O)CO | -3.9
Cc1ccc(C2CC(=O)NC(SCC(=O)Nc3nccs3)=C2C#N)cc1 (centres undefined) | 7.7
CC(=O)c1ccc(N2C(=O)NC3(CCCCC3)C2=O)cc1 | 2.7
CCCCOc1cccc(C(=O)Nc2ccc(N3CCN(CC)CC3)cc2)c1 | 4.5
c1ccc(Oc2cccc(OCCCCSc3ncccn3)c2)cc1 | -1.1
COc1ccc(C(=O)/C=C/N(C)C)cc1OC | 3.2
O=C(NCCCNC(=O)c1ccco1)c1ccco1 | 7.2
c1ccc(-c2cn3c(n2)CCC3)cc1 | -4.5
O=c1cc(-c2ccccc2)nc2nc(COc3ccccc3)[nH]n12 | 5.2
